# Data from PubChem BioAssay (NCATS).
# Results filed as inconclusive are left out. Where a call stands in place of a potency, no number is given. Calls of active or inactive are those of the source. Calls come from the whole dose curve.
# Target: Nucleoprotein (Lymphocytic choriomeningitis virus (strain Armstrong)) (UniProt P09992)
# Experiment: qHTS for Inhibitors of the Functional Ribonucleoprotein Complex (vRNP) of Lymphocytic Choriomeningitis Arenaviruses (LCMV): LCMV Primary Screen - GLuc reporter signal (AID 1347086); note: nearly all actives have a fitted effect of over 70% in size
# Details: LCMV minigenome vRNP cell assay, Gaussia luciferase reporter; series mostly up to 57.5 µM
# Nucleoprotein (Lymphocytic choriomeningitis virus (strain Armstrong)), sequence (P09992 whole entry, looked up): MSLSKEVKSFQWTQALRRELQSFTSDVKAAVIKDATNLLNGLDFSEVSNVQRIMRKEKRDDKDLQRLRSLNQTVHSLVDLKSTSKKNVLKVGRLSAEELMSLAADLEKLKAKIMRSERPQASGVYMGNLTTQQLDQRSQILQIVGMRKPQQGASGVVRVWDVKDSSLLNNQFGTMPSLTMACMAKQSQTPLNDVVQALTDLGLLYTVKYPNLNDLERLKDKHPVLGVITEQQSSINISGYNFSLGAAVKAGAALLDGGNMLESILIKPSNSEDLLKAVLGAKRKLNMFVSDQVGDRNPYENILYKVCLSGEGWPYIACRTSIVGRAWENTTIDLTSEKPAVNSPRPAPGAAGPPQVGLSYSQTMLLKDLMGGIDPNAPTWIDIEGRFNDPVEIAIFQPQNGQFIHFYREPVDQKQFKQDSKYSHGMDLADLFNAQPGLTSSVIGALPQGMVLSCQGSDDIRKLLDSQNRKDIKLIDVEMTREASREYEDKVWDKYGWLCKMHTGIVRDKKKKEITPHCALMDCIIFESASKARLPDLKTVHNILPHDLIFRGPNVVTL
row,SMILES,Potency
1,NC(CO)(CO)CO,inactive
2,CC(=O)OCC(=O)[C@@]1(OC(C)=O)[C@@H](C)C[C@H]2[C@@H]3C[C@H](F)C4=CC(=O)C=C[C@]4(C)[C@@]3(F)[C@@H](O)C[C@@]21C,inactive
3,Cc1nc2c([nH]1)c(=O)n(C)c(=O)n2Cc1ccco1,inactive
4,CC(=O)Nc1c(I)c(NC(C)=O)c(I)c(C(=O)O)c1I,inactive
5,CCOC(=O)[C@H](CCc1ccccc1)N[C@@H](C)C(=O)N1CCC[C@H]1C(=O)O,inactive
6,Cc1cc(=O)[nH]c(=S)[nH]1,inactive
7,CN1C(C)(C)CCCC1(C)C,inactive
8,Cc1cc(=O)c2c(O)c3c(O)cc(=O)c4c3c3c(cc(O)c1c23)C(C)(C)C=4O,inactive
9,CNC(=O)c1c(I)c(NC(C)=O)c(I)c(C(=O)O)c1I,inactive
10,CC(=O)N(CC(O)CO)c1c(I)c(C(=O)NCC(O)CO)c(I)c(C(=O)NCC(O)CO)c1I (stereo not drawn),inactive
11,CO[C@@]1(NC(=O)Cc2cccs2)C(=O)N2C(C(=O)O)=C(COC(N)=O)CS[C@@H]21,inactive
12,COc1ccc(C(=O)N2CCN(CC(=O)N3CCOCC3)CC2)cc1,inactive
13,O=C(/C=C/c1ccccc1)OCc1ccccc1,inactive
14,O=C1c2c(O)cccc2Cc2cccc(O)c21,inactive
15,NC(N)=Nc1nc(CSCC/C(N)=N/S(N)(=O)=O)cs1,inactive
16,CCNC(=O)/C=C/c1cccc(Br)c1,inactive
17,CC(=O)OC(C)OC(=O)C(C)c1ccc(-c2ccccc2)c(F)c1 (stereo not drawn),inactive
18,Nc1ncnc2c1ncn2[C@@H]1O[C@H](COP(=O)(O)O)[C@@H](O)[C@H]1O,inactive
19,CC(C(=O)O)c1ccc(/C=C2\CCCCC2=O)cc1 (stereo not drawn),inactive

row,SMILES,Potency
1,CC1(C)S[C@@H]2[C@H](NC(=O)C(c3ccccc3)S(=O)(=O)O)C(=O)N2[C@H]1C(=O)O (stereo partly drawn),inactive
2,CN1CCN(CC(=O)N2c3ccccc3C(=O)Nc3cccnc32)CC1,inactive
3,CCOc1ccccc1OCC1CNCCO1 (stereo not drawn),inactive
4,CC(=O)c1ccc(S(=O)(=O)NC(=O)NC2CCCCC2)cc1,inactive
5,CCCCCCCCCCCCSCCOCCO,inactive
6,Cc1c(I)c(=O)n(-c2ccccc2)n1C,inactive
7,CCOC(=O)Oc1ccc(CCNC(=O)[C@H](CCSC)NC(C)=O)cc1OC(=O)OCC,inactive
8,CN=C(NC#N)Nc1ccc(C2=NNC(=O)CC2C)cc1 (stereo not drawn),inactive
9,O=C(O)CCCC[C@@H]1SC[C@@H]2NC(=O)N[C@@H]21,inactive
10,CN[C@@H](C)Cc1ccccc1,inactive
11,COc1cccc(OC)c1C(=O)N[C@@H]1C(=O)N2[C@@H]1SC(C)(C)[C@@H]2C(=O)O,inactive
12,NS(=O)(=O)c1cc2c(cc1Cl)NC(CC1CCCC1)NS2(=O)=O (stereo not drawn),inactive
13,CC1c2ccccc2CN1NC(=O)c1ccc(Cl)c(S(N)(=O)=O)c1 (stereo not drawn),inactive
14,COC(=O)c1ccc(NC(C)=O)cc1OC,inactive
15,CC(C)(Oc1ccc(C2CC2(Cl)Cl)cc1)C(=O)O (stereo not drawn),inactive
16,CCCCNC(=O)NS(=O)(=O)c1ccc(N)cc1,inactive
17,CC(C)(C)CC(C)(C)c1ccc(O)c(-n2nc3ccccc3n2)c1,inactive
18,CC(=O)N(CC(O)CO)c1c(I)c(C(=O)NCCO)c(I)c(C(=O)NCC(O)CO)c1I (stereo not drawn),inactive
19,O=C(O)c1ccc(S(=O)(=O)N(Cl)Cl)cc1,inactive
